# IDE exosite inh = insulin-degrading enzyme (human) exo-site inhibition. P14735. purified IDE, FL-6b probe fluorescence polarization; hits give low values. z-score at 20 µM. 6.3% of 17,000 active. AID 1259349;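 active = z-score of -3 or lower, meaning strong loss of probe binding signal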;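 also: His-tagged human IDE residues 42-1019 made in E. coli with 30 nM FL-6b probe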
# * = called active by the depositor; ! = not confirmed by another sample. Only a selection was taken, and hits are over-represented in it overall.
SMILES,IDE exosite inh
N#C[C@H]1[C@@H](c2ccc(/C=C/c3ccccc3)cc2)[C@@H](CO)N1C(=O)C1CCOCC1,-1.3
COC(=O)C[C@@H]1CC[C@H]2[C@@H](COC[C@H](O)CN2S(=O)(=O)c2cn(C)cn2)O1,-0.009
O=C(C[C@H]1CC[C@H](NC(=O)Nc2ccc(C(F)(F)F)cc2)[C@@H](CO)O1)NCc1cccc(F)c1,3
CC(=O)N1CCCCN2[C@H](CO)[C@@H](c3ccc(-c4ccc(C)cc4)cc3)[C@@H]2C1,1.5
CC(=O)N1CC(=O)N2[C@@H](CO)[C@H](c3ccc(C#Cc4cccnc4)cc3)[C@@H]2C1,1.7
O=C(C1CCOCC1)N1CC2(C1)[C@@H](c1ccccc1)[C@H](CO)N2Cc1ccccc1F,0.82
CCCNC(=O)N1CC(=O)N2[C@H](CO)[C@@H](c3ccc(C#Cc4ccccc4)cc3)[C@@H]2C1,-6.9*
CCC(=O)N1CCCCN2[C@H](CO)[C@H](c3ccc(-c4ccc(F)cc4)cc3)[C@@H]2C1,1.7
O=S(=O)(c1ccccc1)N1CCCCN2[C@H](CO)[C@H](c3ccc(-c4ccccc4F)cc3)[C@@H]2C1,0.92
COc1cccc(-c2ccc([C@H]3[C@H](CO)N4CCCCN(CC5CC5)C[C@@H]34)cc2)c1,-0.72
Cc1cccc(-c2ccc([C@H]3[C@H](CO)N4CCCCN(C(=O)c5ccncc5)C[C@@H]34)cc2)c1,-1.4
COc1ccc(C#Cc2ccc([C@@H]3[C@@H](CO)N4C(=O)CN(C(=O)c5ccccc5)C[C@H]34)cc2)cc1,-0.18
O=C(Nc1ccccc1)N1CCCCN2[C@H](C1)[C@H](c1ccc(C#Cc3cccnc3)cc1)[C@@H]2CO,2.2
O=C(CN1CCOCC1)N1CCCCN2[C@@H](CO)[C@@H](c3ccc(C#Cc4ccccc4)cc3)[C@@H]2C1,-5.5*
C[C@H]1COCc2cnnn2CC[C@@H](Cc2ccccc2)C(=O)N1,-0.73
COc1cccc(-c2ccc([C@@H]3[C@@H](CO)N4C(=O)CN(C(=O)C5CC5)C[C@@H]34)cc2)c1,-15*
O=C(NC1CCCC1)N1CCCCN2[C@H](CO)[C@@H](c3ccc(/C=C/c4ccccc4)cc3)[C@H]2C1,-4.2*
O=C(c1cccc(F)c1)N1CCCCN2[C@H](CO)[C@H](c3ccc(/C=C/c4ccccc4)cc3)[C@H]2C1,1.3
CCC(=O)N(CC)C[C@@H]1[C@@H](c2ccc(-c3cccnc3)cc2)[C@H](CO)N1C(C)=O,0.82
COc1ccccc1C(=O)N1C[C@@H]2[C@H](c3ccccc31)[C@H](CO)N2CC1CCCC1,-0.63
COc1ccc(S(=O)(=O)N2CCCCN3[C@H](CO)[C@H](c4ccc(C#CC5CC5)cc4)[C@H]3C2)cc1,2.5
O=C(c1cccnc1)N1CCCCN2[C@H](CO)[C@@H](c3ccc(C#Cc4ccccn4)cc3)[C@H]2C1,-4.7*
N#C[C@H]1[C@H](c2ccc(C#Cc3ccccc3F)cc2)[C@@H](CO)N1C(=O)C1CC1,3.4
CCC(=O)N1CC(=O)N2[C@H](CO)[C@H](c3ccc(C#CC4CCCCC4)cc3)[C@@H]2C1,1.5
COc1ccc2c3c([nH]c2c1)[C@@H](CO)N(C(=O)CN(C)C)CC31CCN(Cc2cncnc2)CC1,-0.59
SMILES,IDE exosite inh
C/C=C/c1ccc([C@H]2[C@@H](CO)N(CCC)[C@H]2CNC(=O)CN2CCOCC2)cc1,0.61
COc1ccccc1-c1ccc([C@H]2[C@H]3CN(C(=O)c4ccncc4)CCCCN3[C@H]2CO)cc1,0.95
O=C(NCC[C@H]1CC[C@@H](NC(=O)c2ccccc2F)[C@@H](CO)O1)c1cnccn1,1.3
CCC(=O)N1CC(=O)N2[C@H](C1)[C@H](c1ccc(C#CC3CCCCC3)cc1)[C@@H]2CO,0.72
CC(C)NC(=O)N1CCCCN2[C@@H](CO)[C@H](c3ccc(C#Cc4ccccc4F)cc3)[C@@H]2C1,-13*
O=C(c1cccc(F)c1)N1CC(=O)N2[C@H](C1)[C@H](c1ccc(-c3cccnc3)cc1)[C@@H]2CO,2.2
OC[C@@H]1[C@@H](c2ccc(-c3ccc(F)cc3)cc2)[C@@H]2CN(Cc3ccccn3)CCCCN12,0.32
CC(C)NC[C@@H]1[C@@H](c2ccc(C3=CCCCC3)cc2)[C@H](CO)N1C(=O)NC(C)C,3.9
Cc1ccccc1-c1ccc([C@@H]2[C@H](CO)N3CCCCN(C(=O)NC4CCCC4)C[C@@H]23)cc1,-19*
N#C[C@H]1[C@H](c2ccccc2-c2cccc(F)c2)[C@@H](CO)N1C(=O)C1CCCCC1,1.1
COc1ccc2c3c(n(C)c2c1)[C@@H](CO)N(C(=O)c1ccccn1)CC31CN(C(=O)Cc2ccccc2)C1,-0.0084
COc1ccc(C[C@@H]2CCn3nncc3COCCCNC2=O)cc1,-0.48
CCc1csc(N2[C@@H](C#N)[C@@H](c3ccc(C4=CCCC4)cc3)[C@@H]2CO)n1,2.6
COc1ccccc1NC(=O)N1CCCCN2[C@H](CO)[C@@H](c3ccc(C#Cc4ccccc4)cc3)[C@H]2C1,-2.7
CCCNC(=O)N1CC(=O)N2[C@H](C1)[C@H](c1ccc(-c3ccc(C)cc3)cc1)[C@@H]2CO,-3.6*
Cc1ccccc1-c1ccc(C2[C@@H]3CN(S(=O)(=O)c4cn(C)cn4)C[C@H]2N3)cc1 (stereo partly specified),-5.3*
COCC#Cc1ccc([C@H]2[C@@H](CO)N3CCCCN(C(=O)Nc4cc(F)ccc4F)C[C@@H]23)cc1,4.2
O=C(C[C@@H]1CC[C@@H]2[C@H](COC[C@H](O)CN2C(=O)c2cnccn2)O1)N1CCN(c2ccccc2)CC1,-0.83
COc1cccc(-c2ccc([C@@H]3[C@H](CO)N4C(=O)CN(C(=O)c5ccncc5)C[C@@H]34)cc2)c1,-1.8
C/C=C/c1ccc([C@H]2[C@@H](CO)N3C(=O)CN(C(=O)Nc4ccc(F)cc4)C[C@@H]23)cc1,0.88
C[C@@H]1CN([C@H](C)CO)C(=O)c2ccccc2-c2ccccc2CO[C@H]1CN(C)C(=O)Nc1cccc(Cl)c1Cl,-0.57
CCC(=O)N1CC(=O)N2[C@H](CO)[C@H](c3ccc(C#CC4CCCC4)cc3)[C@H]2C1,0.15
C[C@@H]1CN([C@@H](C)CO)C(=O)c2cc(NC(=O)CCC(F)(F)F)ccc2O[C@@H](C)CCCCO[C@@H]1CN(C)C(=O)c1ccncc1,0.61
N#C[C@@H]1[C@H](c2ccc(-c3ccccc3F)cc2)[C@H](CO)N1C(=O)Cc1ccccc1,-0.019
O=C(C[C@@H]1C[C@@H]2c3cc(NS(=O)(=O)c4ccc(F)cc4)ccc3O[C@@H]2[C@H](CO)O1)NCCN1CCCCC1,1.7
SMILES,IDE exosite inh
C[C@H](CO)N1C[C@H](C)[C@H](CN(C)C(=O)[C@H](Cc2ccccc2)N(C)C)OCc2ccccc2-c2c(n(C)c3ccccc23)C1=O,-1.3
COc1cccc(CN2CC3(CN(C)C3)c3c(n(C)c4cc(OC)ccc34)[C@@H]2CO)c1,1.4
CN(C)CC(=O)N1[C@H](C#N)[C@@H](c2ccc(/C=C/c3ccccc3)cc2)[C@H]1CO,-5.4*
O=C(CN1CCOCC1)N1CC2(C1)[C@H](c1ccccc1)[C@H](CO)N2Cc1cccc(F)c1,1
COc1ccccc1-c1ccc([C@@H]2[C@@H](CO)N3CCCCN(Cc4ccncc4)C[C@H]23)cc1,-4.2*
O=C(c1cccnc1)N1CCCCN2[C@H](CO)[C@H](c3ccc(C#Cc4cccnc4)cc3)[C@@H]2C1,-4.3*

# Screens: PubChem, Broad Institute
